Source: PubChem
TRPM1 prom inh – MITF TRPM1 promoter inhibition in SK-MEL-5 cells | SK-MEL-5 TRPM1 promoter luciferase, 24 h | AID 488899 | 330,000 compounds, 0.83% hits | inhibition, % at 12.5 µM;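 active = mean inhibition across replicates of 60% or more, whatever share of single replicates reaches that level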
HIF-2a block – blocks HIF-2a reporter activity | 786-0 RCC cells HIF-2a reporter, luciferase luminescence, overnight | inhibition, % at 18.8 µM | 360,000 compounds, 0.72% hits | AID 624352;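 active = inhibition of the luminescence signal of 40% or more relative to plate controls, in a single-dose primary screen at 18.75 µM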
TWEAK-Fn14 inh – blocks TWEAK-Fn14 interaction in a reporter cell assay. 360,000 compounds, 2% hits. TWEAK-stimulated Fn14 reporter cells, luciferase luminescence, 8 h. inhibition, % at 10 µM. AID 1159606; in the data active = inhibition above about 50%
EBV LMP1 NFkB – Epstein-Barr LMP1 NF-kappaB reporter inhibition | 350,000 compounds, 0.69% hits | inhibition, % at 12.5 µM | LMP1-induced NF-kappaB luciferase reporter cells, luminescence; in the data active = inhibition above about 41%;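 note: 0% = neutral control wells and 100% = reference inhibitor control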
TROY NFkB inh – TROY signaling inhibition. AID 1347056. 360,000 compounds, 0.98% hits. inhibition, % at 10 µM. Q293 LMP1-TROYcd NF-kB luciferase reporter, 4 h;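 active = compounds whose plate-normalised and pattern-corrected inhibition of the luciferase reporter signal at the single screening dose is 50% or more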
Peg3 prom inh – inhibitors of Peg3 promoter; HeLa PEG-Prom luciferase reporter, luminescence, overnight; inhibition, % at 20 µM; 360,000 compounds, 1.7% hits;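 active = inhibition of at least 50% at 20 µM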
The depositor's hits bear a star; ? = inconclusive; nt = no result given; ! = not confirmed by another sample. This is a sample that favours compounds with a hit; in the whole collection about 4% have one here.

SMILES | TRPM1 prom inh | HIF-2a block | TWEAK-Fn14 inh | EBV LMP1 NFkB | TROY NFkB inh | Peg3 prom inh
CN(C)c1ccc(Nc2nc(N)c([N+](=O)[O-])c(N3CCOCC3)n2)cc1 | -3 | -23 | 26 | 3 | 70* | 52*
CCCCCCCCCCCCCCCC[n+]1ccccc1 | 82* | 93* | 77*! | 29 | 52*! | 97*
COc1ccc(-c2oc3c(c2C#CC(C)(C)O)C(OC)CCC3)cc1 (stereo not given) | nt | -2 | 25 | nt | 1 | nt
N#CNC(=Nc1cccc(F)c1)SCc1ccccc1F | 11 | -14 | 0 | -4 | 59* | 74*
O=C1NC(=Nc2ccccc2Cl)S/C1=C\c1cccc([N+](=O)[O-])c1 | 9 | 10 | 10 | 10 | 70* | 31
Cc1ccc(/C=N/Nc2cn[nH]c(=O)n2)o1 | 4 | -1 | 7 | -5 | -26 | -19
COc1ccc(C(CNC(=O)Nc2ccccc2)N2CCN(C)CC2)cc1 (stereo not given) | -3 | -17 | -9 | 52* | -7 | -33
CC(=O)N/C(=C/c1ccccc1)c1ccccc1 | -4 | -26 | 10 | -1 | -11 | -21
CC(C)C(=O)NC(c1ccc(Cl)cc1Cl)c1ccc2cccnc2c1O (stereo not given) | 27 | -116 | 103* | ? | -31 | 28
N=c1c2c(n(Cc3ccc(F)cc3)c3c1CCC3)CCCC2 | 33 | 12 | 22 | 2 | 16 | -1
CN(C(=O)c1ccccc1-c1ccccc1C(=O)O)c1ccccc1 | 9 | 23 | 4 | 5 | 2 | 13
Cc1ccsc1/C=N\NC(=O)c1n[nH]c2c1CCC2 | 7 | 36 | 81* | 35 | 41 | 44
O=[N+]([O-])c1ccc(-c2ccc(/C=N/Nc3nc(N4CCCCC4)nc(N4CCCCC4)n3)o2)cc1 | -11 | -3 | 14 | -22 | 12 | 14
NC(=O)/C=C/C(=O)Nc1ccc(Cl)cc1 | 2 | 13 | 2 | -1 | 3 | 63*
O=C(COC(=O)c1cccc(O)c1)Nc1ccc(S(=O)(=O)N2CCOCC2)cc1 | 6 | 18 | 6 | -2 | 9 | 12
COc1ccccc1/C=C/C(=O)c1ccc(Cl)cc1 | -32 | -68 | 14 | 68* | -5 | 2
O=C(N/N=C/c1c[nH]c2ccccc12)c1cc(-c2ccccc2)n[nH]1 | 12 | -28 | 17 | 7 | -2 | -23
CCOC(=O)C1=C(CNCc2ccccc2Cl)NC(=O)NC1c1cccc([N+](=O)[O-])c1 (stereo not given) | 5 | 13 | 1 | 1 | 6 | 12
O=C(c1ccco1)N1CCN(C2=NS(=O)(=O)c3ccccc32)CC1 | 4 | 10 | 86* | 2 | nt | 7
CC1(C)C[C@H](O)[C@]2(CO)[C@H](O)C[C@]3(C)C(=CCC4[C@@]5(C)CC[C@H](O)C(C)(C)C5CC[C@]43C)[C@@H]2C1 (stereo not given in full) | 11 | 12 | -29 | -5 | -4 | 95*
CCCCn1nnnc1C1(C)CCC(=O)N1CC1CCCCC1 (stereo not given) | nt | -6 | 2 | nt | -11 | nt
c1ccc2c(Nc3nc(N4CCOCC4)c4ccccc4n3)cccc2c1 | 15 | 10 | 52* | -2 | 19 | 18
COCCCNC(=O)c1cccc2c(-c3cccc(C(N)=O)c3)coc12 | nt | -32 | 9 | nt | -13 | -33
CC(C)(C)OC(=O)NCCCCCNC(=O)c1nc[nH]c1C(=O)NCCCCCNC(=O)OC(C)(C)C | 54 | -1 | 65* | 15 | 58* | 64*
CC(=O)[C@H]1CC[C@H]2[C@@H]3CC=C4C[C@@H](O)CC[C@]4(C)[C@H]3CC[C@]12C | 12 | 0 | -8 | -13 | 7 | 13
CCCCN(CC)S(=O)(=O)c1ccc(C(=O)N(CCCN(C)C)c2nc3cc(C)cc(C)c3s2)cc1 | 79* | 21 | -46 | 0 | 17 | 103*
Clc1ccc(OCc2cc(-c3ccccc3)no2)c(Cl)c1 | -10 | -127 | 62* | 0 | 50 | -106
